The values below come from article PMC4336329 (PLoS ONE, 2015).

The whole screen tested about 310,000 compounds, of which about 14,000 (4.5%) showed an effect of 50% or more. The effect is printed as a negative number. Shown is part of a subset that was picked to be rich in strong results.
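Further: peak tail current of the secondary pulse compared with the same well before compound.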

For the test, the target named is human ether-à-go-go-related gene (hERG) potassium channel (human, UniProt Q12809). Briefly: primary screen, population patch clamp on CHO cells stably expressing hERG; higher = less effect of the substance.
human ether-à-go-go-related gene (hERG) potassium channel, sequence (Q12809 whole entry, looked up): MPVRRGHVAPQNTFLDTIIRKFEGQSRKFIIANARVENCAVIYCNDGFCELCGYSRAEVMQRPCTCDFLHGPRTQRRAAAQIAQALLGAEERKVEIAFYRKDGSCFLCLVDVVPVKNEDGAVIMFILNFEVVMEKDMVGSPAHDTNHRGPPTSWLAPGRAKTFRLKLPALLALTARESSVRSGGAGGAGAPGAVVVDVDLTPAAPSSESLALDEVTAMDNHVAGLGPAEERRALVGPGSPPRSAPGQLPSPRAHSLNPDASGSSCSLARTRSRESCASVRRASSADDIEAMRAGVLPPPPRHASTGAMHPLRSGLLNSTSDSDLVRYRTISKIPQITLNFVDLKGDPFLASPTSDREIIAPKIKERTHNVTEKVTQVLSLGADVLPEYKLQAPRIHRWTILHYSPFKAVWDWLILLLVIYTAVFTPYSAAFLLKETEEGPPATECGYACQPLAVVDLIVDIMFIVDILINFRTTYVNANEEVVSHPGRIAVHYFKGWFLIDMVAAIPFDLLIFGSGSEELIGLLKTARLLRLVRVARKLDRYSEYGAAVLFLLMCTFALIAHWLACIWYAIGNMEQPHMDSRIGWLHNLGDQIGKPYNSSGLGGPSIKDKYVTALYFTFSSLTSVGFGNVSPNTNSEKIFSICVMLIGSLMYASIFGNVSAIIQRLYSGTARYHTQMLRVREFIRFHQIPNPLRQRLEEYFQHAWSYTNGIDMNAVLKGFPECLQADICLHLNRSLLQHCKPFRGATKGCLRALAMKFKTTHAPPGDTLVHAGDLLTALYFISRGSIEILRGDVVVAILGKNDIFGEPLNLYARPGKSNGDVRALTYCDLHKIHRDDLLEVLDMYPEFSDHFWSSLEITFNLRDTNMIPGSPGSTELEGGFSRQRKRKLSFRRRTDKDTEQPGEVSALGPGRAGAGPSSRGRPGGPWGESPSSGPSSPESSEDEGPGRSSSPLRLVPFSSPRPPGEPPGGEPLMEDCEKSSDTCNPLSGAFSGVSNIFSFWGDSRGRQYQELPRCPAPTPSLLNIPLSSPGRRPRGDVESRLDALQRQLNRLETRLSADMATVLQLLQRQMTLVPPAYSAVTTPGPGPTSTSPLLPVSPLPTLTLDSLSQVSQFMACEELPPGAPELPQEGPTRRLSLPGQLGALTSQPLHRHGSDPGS
`COc1ccc(C(CNC(=O)c2oc3ccc(Cl)cc3c2C)N2CCCCC2)cc1` (stereo not drawn): the “hERG current change (%, negative = inhibition) at 10uM” value was determined as -25.9%.

For `O=C(NCCCN1CCOCC1)c1ccc(-n2nc(C(F)(F)F)cc2-c2cccs2)cc1`, the “hERG current change (%, negative = inhibition) at 10uM” value was -80.4%.

`CC1=NNC(=O)/C1=C\c1cn(-c2ccccc2)nc1-c1ccc(Cl)cc1`: the “hERG current change (%, negative = inhibition) at 10uM” value is given as 3.69%.

As to `O=C(COC(=O)CCc1nc2ccccc2s1)NC(=O)NCc1ccco1`, the “hERG current change (%, negative = inhibition) at 10uM” value was -11.4%.

For the compound `COc1cc(/C=N/NC(=O)CNC(=O)c2ccco2)ccc1O`, the “hERG current change (%, negative = inhibition) at 10uM” value is listed as 7.95%.

In the case of `O=C(Cn1ncc2c3ccccc3n(Cc3ccccc3)c2c1=O)NCCCN1CCCC1=O`, the “hERG current change (%, negative = inhibition) at 10uM” value is on record as -29.8%.

As to `COc1cccc(C(=O)NC23CC4CC(CC(C4)C2)C3)c1`, the “hERG current change (%, negative = inhibition) at 10uM” value is 2.17%.

Regarding `CCn1c(C)nc2cc(S(N)(=O)=O)ccc21`, the “hERG current change (%, negative = inhibition) at 10uM” value is reported as 21.9%.

`Cn1c(/C=C/c2ccccc2[N+](=O)[O-])nc2ccccc2c1=O`: the “hERG current change (%, negative = inhibition) at 10uM” value is listed as 5%.

On to `O=C(O)c1cc(-c2ccccc2)nn1CC1CC(c2cccc([N+](=O)[O-])c2)=NO1` (stereo not drawn), for which the “hERG current change (%, negative = inhibition) at 10uM” value is on record as 19.1%.

As to `CCOc1ccc(NC(=O)COc2ccc3c(c2)OCO3)cc1`, the “hERG current change (%, negative = inhibition) at 10uM” value is on record as 1.04%.

Turning to `Cc1ccccc1N1CCN(C2CCCN(C(=O)c3ocnc3C)C2)CC1` (stereo not drawn), the “hERG current change (%, negative = inhibition) at 10uM” value is listed as -16.9%.

Turning to `O=C(CCCC(=O)N1CCN(c2cccc(Cl)c2)CC1)c1ccccc1`, the “hERG current change (%, negative = inhibition) at 10uM” value is on record as -44.2%.

For `O=C(NC(=S)N1CCOCC1)c1ccc(F)cc1`, the “hERG current change (%, negative = inhibition) at 10uM” value stood at 24.4%.

In the case of `Brc1cccc(-c2nnc3sc(CNCc4ccco4)cn23)c1`, the “hERG current change (%, negative = inhibition) at 10uM” value was -60.3%.

For `COc1ccccc1N1CCN(C(=O)CCN2C(=O)c3cccc4cccc(c34)C2=O)CC1`, the “hERG current change (%, negative = inhibition) at 10uM” value is on record as 15.5%.

As for `CSc1nnc(Cn2c(=O)sc3ccccc32)n1-c1cccc(Cl)c1`, the “hERG current change (%, negative = inhibition) at 10uM” value is -37.9%.

In the case of `COc1ccccc1CNC(=O)CCc1cn(C)c2ccccc12`, the “hERG current change (%, negative = inhibition) at 10uM” value is listed as -2.68%.

As to `CCCOc1ccc(/C=N/NC(=O)C(C)Sc2ccccn2)cc1OCC` (stereo not drawn), the “hERG current change (%, negative = inhibition) at 10uM” value was 14.9%.

On to `O=C(CSc1nc2c(sc3ccccc32)c(=O)n1CCCN1CCOCC1)NC1CCCC1`, for which the “hERG current change (%, negative = inhibition) at 10uM” value is -64.7%.

Consider `O=C(Nc1ccc2c(c1)OCO2)c1cnn2c(C(F)(F)F)cc(-c3ccco3)nc12`, for which the “hERG current change (%, negative = inhibition) at 10uM” value was 2.24%.

Turning to `CN(C)C/C=C/C(O)(c1ccccc1)c1ccccc1`, the “hERG current change (%, negative = inhibition) at 10uM” value is -61.5%.

Turning to `CCCOc1ccccc1C1CC(=O)NC2=C1C(=O)CCC2` (stereo not drawn), the “hERG current change (%, negative = inhibition) at 10uM” value is listed as -1.24%.

In the case of `CC(=O)N(CN1C(=O)c2ccccc2C1=O)c1cccc(C)c1`, the “hERG current change (%, negative = inhibition) at 10uM” value was 4.43%.

For `CN(C)S(=O)(=O)c1cccc(NC(=O)CSc2nc3c(cc2C#N)C(=O)CC(C)(C)C3)c1`, the “hERG current change (%, negative = inhibition) at 10uM” value is on record as -34.7%.

As to `CCOC(=O)CC(=O)Nc1c(C)cc(C)cc1C`, the “hERG current change (%, negative = inhibition) at 10uM” value turned out to be 4.74%.

On to `CCCCN(CC)C(=O)c1n[nH]c(=O)c2ccccc12`, for which the “hERG current change (%, negative = inhibition) at 10uM” value is 2.92%.
